Source: PubChem BioAssay AID1224856 (National Center for Advancing Translational Sciences (NCATS), 2016)
Records with an inconclusive call do not appear. Entries that show only a call come without a potency. The source made the active and inactive calls. The call rests on the fitted dose curve; in most records, active means well fitted curve in the direction sought with a large enough effect; inconclusive means small, poorly fitted or top-dose-only effect, or another doubt; inactive means no such curve, though single readings can be large or run the other way.

Test: Cell viability assay for measurement of the protective activity of small molecules against cell death caused by Zika virus infection in human astrocytes
Conditions: human astrocytes ZIKV-induced death, ATP luminescence, 72 h; series mostly up to 46.1 µM
How it was run: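 Protection against Zika-induced death was measured in human astrocytes infected at 2 FFU/cell one hour after compound addition. After 72 h at 37 °C, ATP luminescence was read and converted to percent inhibition of the viability decrease.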

Row | SMILES | Potency
1 | CCOC1OC(=O)C[C@H]1NC(=O)[C@@H]1CCCN1C(=O)[C@@H](NC(=O)c1ccc(N)c(Cl)c1)C(C)(C)C (stereo partly specified) | inactive
2 | CC(C(=O)O)c1ccc(C(=O)c2ccccc2)s1 (stereo unspecified) | inactive
3 | Cc1c(N)c(=O)n(-c2ccccc2)n1C | inactive
4 | COc1ccc(C=CC(=O)Nc2ccccc2C(=O)O)cc1OC | inactive
5 | O=C1c2ccccc2-[n+]2ccc3c([nH]c4ccccc43)c21 | inactive
6 | Cc1nc(-c2ccc(OCC(C)C)c(C#N)c2)sc1C(=O)O | inactive
7 | Cc1c(C(=O)O)c(O)cc2c1C(=O)c1c(O)c([C@@H]3O[C@H](CO)[C@@H](O)[C@H](O)[C@H]3O)c(O)c(O)c1C2=O | inactive
8 | O=c1c(-c2ccc(O)cc2)coc2cc(O)ccc12 | inactive
9 | CC(C)Oc1ccc2c(=O)c(-c3ccccc3)coc2c1 | inactive
10 | CN1CC(=O)N2C(Cc3c([nH]c4ccccc34)[C@H]2c2ccc3c(c2)OCO3)C1=O (stereo partly specified) | inactive
11 | O=C1CCC[C@@H]2[C@H]3CCCN4CCC[C@@H](CN12)[C@@H]34 | inactive
12 | C[C@@H](O[C@H]1OCCN(Cc2n[nH]c(=O)[nH]2)[C@@H]1c1ccc(F)cc1)c1cc(C(F)(F)F)cc(C(F)(F)F)c1 | inactive
13 | C[C@@H]1CCN(C(=O)CC#N)C[C@H]1N(C)c1ncnc2[nH]ccc12 | inactive
14 | CCCSc1ccc2nc(NC(=O)OC)[nH]c2c1 | inactive
15 | Cc1ccc(O)c(-n2nc3ccccc3n2)c1 | inactive
16 | Nc1ncnc2c1ncn2[C@@H]1O[C@@H](CO)[C@H](O)[C@H]1O | inactive
17 | O=C(O)[C@@H](c1ccc(OCc2ccc3ccccc3n2)cc1)C1CCCC1 | inactive
18 | O=C(C=CC=Cc1ccc2c(c1)OCO2)N1CCCCC1 | inactive
19 | O=C1C[C@@H](c2ccc(O)cc2)Oc2cc(O)cc(O)c21 | inactive
20 | CC(O)CN1CCN(CC(=O)[O-])CCN(CC(=O)[O-])CCN(CC(=O)[O-])CC1.[Gd+3] (stereo unspecified) | inactive
21 | O=C(Nc1ncc([N+](=O)[O-])s1)c1cccs1 | inactive
22 | O=c1cc(-c2ccccc2)oc2cc(O)c(O)c(O)c12 | inactive
23 | Cc1cc(O)c2c(c1)C(=O)c1cc(O)cc(O)c1C2=O | inactive
24 | Nc1ccc(N=Nc2ccccc2)c(N)n1 | inactive
25 | c1ccc2[nH]c(-c3cscn3)nc2c1 | inactive
26 | Nc1c(S(=O)(=O)O)cc(Nc2ccc(Nc3nc(Cl)nc(Nc4ccc(S(=O)(=O)O)cc4)n3)c(S(=O)(=O)O)c2)c2c1C(=O)c1ccccc1C2=O | inactive
